Only some compounds are listed: those with a hit (about 15% of all), similar ones and a draw of the others.
Pf growth 96h = P. falciparum growth inhibition at 96 hour, primary screen for plastid delayed-death inhibitors | P. falciparum luciferase reporter growth, 96 h | Potency, µM (series often up to 28.7 µM), hits mostly inhibitors | hit rate 6.9% among 320,000
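96 h incubation, 37 C, 5% CO2, of luciferase-reporter P. falciparum-infected RBCs (2% hematocrit, 0.05% parasitemia final) with test compounds; endpoint luminescence.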
Pf growth 48h = P. falciparum growth inhibition at 48 hours (one generation). P. falciparum luciferase growth in erythrocytes, 48 h. Potency, µM (doses to about 28.7 µM), usual class: inhibitors. hit rate 5.9% among 310,000. AID 504832
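Parasite viability was followed by luminescence of a genomically integrated firefly luciferase. Cultures held 0.1% parasitemia at 2% hematocrit (final), incubated under 5% CO2 at 37 C.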
SARS PLP yeast = inhibitors of SARS-CoV papain-like protease in yeast; S. cerevisiae expressing SARS-CoV PLpro, growth rescue; Potency, µM (top dose mostly 32.9 µM), usual class: activators; hit rate 0.19% among 330,000; AID 485353; calls by dose curve; further: nearly all actives have a fitted effect of over 55% in size
HCV inh = blocks hepatitis C virus. Huh7.5.1 HCVcc-Cre infection, luciferase reporter, 44 h. Potency, µM (titrated, usually from 41.8 µM), most hits filed as inhibitors. hit rate 3.4% among 340,000
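Cells (1,000/well) were plated 4 h before compound, then infected with HCVcc-Cre virus (~0.5 moi). After 44 h further culture, infection was read as luciferase luminescence following a 15 min substrate incubation at room temperature.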
Sm TGR inh = inhibitors of Schistosoma mansoni thioredoxin glutathione reductase; Q962Y6; purified TGR, DTNB reduction, TNB absorbance 405 nm; Potency, µM (doses to about 114 µM), usual class: inhibitors; hit rate 3% among 360,000; further: nearly all actives have a fitted effect of over 60% in size
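Kinetic colorimetric format: TGR-catalysed, NADPH-driven DTNB reduction monitored via TNB absorbance. Enzyme dispensed at 20 nM; compound exposure 15 min at room temperature before reaction start.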
HCMV inh = inhibitors of human cytomegalovirus; HFF cells, HCMV-luciferase reporter, 72 h; stronger effect = lower value; activity change, negative = inhibition, % at 57.5 µM; hit rate 4.5% among 410,000; AID 1259415; in the data active means activity change below about -60%; inconclusive means no clear call, values can overlap the other calls; inactive means above about -39%
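Cell-based, HFFs, 1000 cells/well, 16 h 37C; cpds in DMSO + HCMV-luc, MOI 1 PFU/cell; 72 h 37C; OneGlo luminescence after 5 min RT; norm. to buffer vs Salinomycin 10uM.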
A number is an active result; . = inactive; ? = inconclusive; / = no result given; [ ] = dose if it differs, or a comment. Unless noted, the call rests on the fitted dose curve; in most records, active means well fitted curve in the direction sought with a large enough effect; inconclusive means small, poorly fitted or top-dose-only effect, or another doubt; inactive means no such curve, though single readings can be large; an effect the other way counts as inactive or inconclusive.

SMILES	Pf growth 96h	Pf growth 48h	SARS PLP yeast	HCV inh	Sm TGR inh	HCMV inh
CCN(CC)CCNC(=O)c1ccc(NC(=O)c2ccc(-n3cncn3)c([N+](=O)[O-])c2)cc1	/	/	/	/	/	.
CCCc1cc(=O)[nH]c(SCC(=O)N2CCCCCC2)n1	/	/	.	.	/	.
Nc1c(C(=O)c2ccccc2)sc(Nc2ccccc2)c1S(=O)(=O)c1ccccc1	?	?	.	14µM	.	.
O=C(/C=C/c1ccco1)N(Cc1ccc(F)cc1)C1CCS(=O)(=O)C1 (stereo unspecified)	.	.	.	.	7.9µM	.
CCCCC(CC)CNC(=O)c1cccs1 (stereo unspecified)	4.65µM	5.22µM	.	.	.	?
COc1ccc(-c2cc(C(F)(F)F)n3nc(C(=O)N(C)Cc4ccccc4)cc3n2)cc1OC	.[5.75 µM]	6.57µM	.	10µM	.	.
Cc1sc2c(c1C)CN(CCN1CCOCC1)CN2C(=O)c1ccccc1	.	.	.	.	79.4µM	.
O=C(COC(=O)c1ccccc1)Nc1cc(Cl)ccc1Oc1ccccc1	?	.	.	.	.	.
CC(C)(Oc1ccc(Cl)cc1)C(=O)NCc1ccco1	.	.	.	.	7.1µM	.
CCOC(=O)c1c(OCC)[nH]c2ccc(O)cc12	.	.	.	.	.	.
CCc1nc2ccc(C(=O)NCc3ccc4c(c3)OCO4)cn2c1N(CC)Cc1cccc(Br)c1	/	/	/	/	/	.
COc1ccc(Br)cc1/C=N/NC(=O)c1ccco1	.	.	.	.	.	.
CC1Nc2ncnc(N3CCN(c4ccccc4)CC3)c2N(Cc2ccccc2)C1=O (stereo unspecified)	?	?	.	.	.	.
CCOC(=O)c1ccc(-n2c(CCC(=O)O)ccc2-c2ccc(Br)cc2)cc1	/	/	/	/	20µM	.
Cc1cc(=O)oc2cc(NC(=O)Cc3ccccc3[N+](=O)[O-])ccc12	.	.	.	.	.	.
Cc1cc([N+](=O)[O-])nn1CC(=O)N1c2ccccc2CC1C (stereo unspecified)	.	.	.	.	.	.
Cc1ccc(CNC(=O)COC(=O)c2cccc(S(=O)(=O)N3CCCCC3)c2)cc1	.	.	.	.	.	.
COc1ccccc1C(c1nnnn1C1CCCC1)N1CCN2CCCC2C1 (stereo unspecified)	.	13.1µM	.	.	?	.
C=C(C)C1(O)OC(=O)C=C1OC (stereo unspecified)	?	?	.	.	6.3µM	.
N#Cc1c(NC(=O)C(=O)NCCCN2CCOCC2)sc2c1CCC2	?	?	.	.	.	.
COCCN(C(=O)COC(=O)c1ccc(C=O)cc1)c1c(N)n(Cc2ccccc2)c(=O)[nH]c1=O	.	.	.	.	.	.
CO/N=C/NC(=O)Cc1cn(-c2ncc(C(F)(F)F)cc2Cl)c2ccccc12	.	/	.	?	.	.
Cn1nnnc1SCCNCc1ccc(OCc2ccc(Cl)cc2)cc1	/	/	/	/	.	.
O=P(O)(O)OP(=O)(O)OP(=O)(O)O	.	.	/	/	/	/
COc1ccc(C(=O)c2ccccc2C(=O)c2ccccc2)cc1	/	/	/	.	/	.
SMILES	Pf growth 96h	Pf growth 48h	SARS PLP yeast	HCV inh	Sm TGR inh	HCMV inh
COc1ccc(/C=N/OCC(=O)N2CC3(C)CC2CC(C)(C)C3)cc1OC (stereo unspecified)	?	?	.	.	.	?
O=C1CSC(c2ccc([N+](=O)[O-])cc2)N1C1CCCCC1 (stereo unspecified)	0.47µM	.	.	.	.	.
CC(C)(C)c1ccc(OCCCCCCN2CCNCC2)cc1	/	/	/	7.9µM	/	?
CCn1ncc(C2=NOC(C(=O)NCc3ccc(Cl)cc3)C2)c1C (stereo unspecified)	/	.	.	.	.	-81
C#CCOCCOCCOCCNc1nc(N2CCOCC2)nc(N2CCN(C(=O)CCCCCCCCCCNC(=O)Cn3cc(CCCCCN)nn3)CC2)n1	?	3.7µM	.	.	?	.
COc1ccc(-c2nnc3ccc(SC(C(C)=O)C(C)=O)nn23)cc1OC	?	9.3µM	.	.	.	.
O=C(/C=C/c1cccs1)N1CCC2(CC1)Oc1ccc(Cl)cc1C(=O)C21CC(c2ccccc2)=NO1 (stereo unspecified)	?	13µM	.	.	.	.

Source: PubChem (National Center for Advancing Translational Sciences (NCATS))
